Source: PubChem BioAssay (NCATS)
“And” between values parts separate entries of the source, which are not always exact repeats. Equal values may be shown once. Results filed as inconclusive are left out. The source made the active and inactive calls. Unless noted, calls follow the shape of the dose curve; as a rule, active = well fitted curve in the direction sought with a large enough effect; inconclusive = small, poorly fitted or top-dose-only effect, or another doubt; inactive = no such curve, though single readings can be large; an effect the other way counts as inactive or inconclusive. Peptide text beside a SMILES is read from it.

What was measured:
[1] = target: Peptidyl-prolyl cis-trans isomerase NIMA-interacting 1 (Homo sapiens) (UniProt Q13526); experiment: qHTS Validation Assay to Find Inhibitors of Pin1 (AID 504536; active = well fitted inhibition curve with a large enough effect in the polarisation, with a control signal flat, not every such curve was filed as active; the % refers to the polarisation;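 also: 0% = full Pin1 enzyme wells and -100% = no-enzyme wells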)
Summary of the method: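 Fluorescence polarization competition: compounds (titration) displace HiFluor-488-labeled Pin1-1b peptide from Pin1 (0.3 uM final) in pH 7.5 HEPES buffer with DTT, 10 min at room temperature; %Activity normalized to no-enzyme wells, curves fitted.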

[2] = target: Phosphoglycerate kinase, glycosomal (Trypanosoma brucei brucei) (UniProt P07378); experiment: qHTS Validation Assay to Find Inhibitors of Phosphoglycerate Kinase (AID 504547);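 also: control wells lack PGK and mark full inhibition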
Summary of the method: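 PGK activity was coupled to GAPDH (100nM final), which generates the unstable substrate 1,3-bisphosphoglycerate in-well. Reactions ran 60 minutes at room temperature in 100mM TEA pH 7.6, 5mM MgCl2, 0.01% Tween-20, then Kinase-Glo Plus luminescence was read.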

[3] = target: phosphoglycerate mutase (Leishmania major) (UniProt Q4Q090); experiment: qHTS Validation Assay to Find Inhibitors of Phosphoglycerate Mutase (AID 504548); details: Potency: inhibition qHTS; also: potency is read from the fitted curve at half-maximal effect
Summary of the method: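 Lm PGAM at 1.25 nM final with substrate in 100 mM TEA pH 7.6, 5 mM MgCl2, 0.01% Tween-20; 45 min at room temperature. Kinase-GloPlus added, 10 min, end-point luminescence read.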

[4] = target: DNA dC->dU-editing enzyme APOBEC-3G (Homo sapiens) (UniProt Q9HC16); experiment: qHTS for inhibitors of Vif-A3G interactions: Validation (AID 588379); also: 0% is about no effect
Summary of the method: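 HeLa cells stably expressing Vif and A3G-eYFP, 700 cells/well, incubated overnight at 37 deg C, then exposed to compound overnight at 37 deg C. Inhibition of Vif-mediated degradation read as increased yellow fluorescence (Ex 488/Em 500-530) by laser-scanning cytometry.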

[5] = target: Estrogen receptor (Homo sapiens) (UniProt P03372); experiment: qHTS assay for small molecule agonists of estrogen receptor alpha signaling (AID 588514; calls by dose curve;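 also: 0% = vehicle only and 100% = reference agonist; nearly all actives have a fitted effect of over 70% in size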)
Summary of the method: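 Cells were plated at 5000/well, incubated 4 hrs at 37 C, dosed with compound titration series, incubated 18 hrs at 37 C, loaded with CCF4 dye for 2 hrs at RT, then fluorescence was read.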

[6] = target: Glucocorticoid receptor (Homo sapiens) (UniProt P04150); experiment: qHTS assay for small molecule agonists of glucocorticoid receptor signaling (AID 588532; active = well fitted curve in the direction sought with a large enough effect in the signal ratio, with a control signal flat; the % refers to the signal ratio;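 also: 100% = dexamethasone at 0.1 µM and 0% = DMSO only wells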); details: HeLa MMTV-bla, beta-lactamase ratio, agonist, 18 h; stronger effect = higher value; percent of dexamethasone control, DMSO zero
Summary of the method: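 MMTV-bla HeLa beta-lactamase reporter cells in 1% charcoal/dextran FBS medium, compounds up to 92 uM for 18 h at 37 C, CCF4 readout; normalized to 0.1 uM dexamethasone (100%), EC50 and efficacy from Hill fits.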

[7] = target: Glucocorticoid receptor (Homo sapiens) (UniProt P04150); experiment: qHTS assay for small molecule antagonists of glucocorticoid receptor signaling (AID 588533; active = well fitted inhibition curve with a large enough effect in the signal ratio, with a control signal flat, not every such curve was filed as active; the % refers to the signal ratio;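 also: cells stimulated with 2 nM dexamethasone as agonist; % is scaled to controls: 0 for no effect and ±100 for the full control effect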)
Summary of the method: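 Antagonist-mode qHTS: compound titrations added to GRE-bla HeLa cells, then dexamethasone 2 nM final; 18 h, 37 C. CCF4 FRET fluorescence normalized to dexamethasone and DMSO; IC50 from Hill fit.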

[8] = target: Ubiquitin carboxyl-terminal hydrolase 1 (Homo sapiens) (UniProt O94782); experiment: Inhibitors of USP1/UAF1: Pilot qHTS (AID 504865);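 also: rhodamine fluorescence freed from ubiquitin-rhodamine substrate followed over time; top concentration of the series differs between compounds; % is scaled to controls: 0 for no effect and ±100 for the full control effect; nearly all actives have a fitted effect of over 35% in size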
Summary of the method: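 1nM USP1/UAF1 + cpd, 15 min RT; start w/ Ub-Rho 150nM final; kinetic FL 480/540 nm, 6 reads q60 s. Buffer 50mM HEPES pH 7.8, 0.5mM EDTA, 1mM TCEP, 0.01% Tween-20, 0.1 mg/ml BSA.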

[9] = qHTS for Inhibitors of ATXN expression: Validation of Cytotoxic Assay (AID 588349); also: % is scaled to controls: 0 for no effect and ±100 for the full control effect
Summary of the method: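 Read-out: ATP-based luminescence (CellTiter Glo) reflecting viability of HEK293 cells after 72 hr incubation at 37 degrees C with a concentration series of each compound.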

[10] = qHTS for Inhibitors of ATXN expression: Validation (AID 588378); also: series mostly up to about 57 µM; % is scaled to controls: 0 for no effect and ±100 for the full control effect; nearly all actives have a fitted effect of over 75% in size
Summary of the method: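 Cells: HEK293-ATXN2-FFLuc, phenol-red free DMEM, 2 h attachment. Compound pin-transfer, 24 h, 37 degrees C, 5% CO2. CellTiter-Fluor 30 min, Ex405/Em525; Bright-Glo 5 min, luminescence 2 s exposure.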

[11] = target: Bile acid receptor (Homo sapiens) (UniProt Q96RI1); experiment: qHTS assay for small molecule antagonists of farnesoid X receptor signaling (AID 588526; calls by dose curve; also: % is scaled to controls: 0 for no effect and ±100 for the full control effect)
Summary of the method: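 Antagonist mode: titrated compounds tested against chenodeoxycholic acid stimulation (normalized to 50 uM CDCA and DMSO) in GeneBLAzer HEK293T cells for 16 h. Beta-lactamase read by CCF4 fluorescence; IC50 from Hill fits.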

[12] = target: Peroxisome proliferator-activated receptor gamma (Homo sapiens) (UniProt P37231); experiment: qHTS assay for small molecule agonists of peroxisome proliferator-activated receptor gamma signaling (AID 588536; active = well fitted curve in the direction sought with a large enough effect in the signal ratio, with a control signal flat, not every such curve was filed as active; the % refers to the signal ratio;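 also: 0% = DMSO basal wells and 100% = rosiglitazone at 2 µM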)
Summary of the method: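 GeneBLAzer PPAR-gamma-UAS-bla HEK293 cells in 1% charcoal/dextran-treated FBS medium were treated 16 h at 37 C with compounds. Beta-lactamase activity was read by CCF4 ratio (460/530 nm). Response was normalized to 2 uM rosiglitazone (100%) and DMSO, then Hill-fitted for EC50 and efficacy.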

[13] = target: Peroxisome proliferator-activated receptor gamma (Homo sapiens) (UniProt P37231); experiment: qHTS assay for small molecule antagonists of peroxisome proliferator-activated receptor gamma signaling (AID 588537; active = well fitted inhibition curve with a large enough effect in the signal ratio, with a control signal flat, not every such curve was filed as active; the % refers to the signal ratio;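 also: reporter cells co-stimulated with 50 nM rosiglitazone agonist during compound treatment; % of control where 0% means no effect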)
Summary of the method: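 PPARγ-UAS-bla HEK293 cells (3000/well) in 1% charcoal/dextran-stripped FBS are treated with compound, then stimulated with 50 nM rosiglitazone for 16 h at 37 °C. Read-out is CCF4 β-lactamase fluorescence after 2 h at RT. IC50 comes from Hill fits normalised to rosiglitazone and DMSO.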

[14] = target: Vitamin D3 receptor (Homo sapiens) (UniProt P11473); experiment: qHTS assay for small molecule agonists of vitamin D receptor signaling (AID 588543; calls by dose curve;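 also: 0% = DMSO basal and 100% = reference agonist control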)
Summary of the method: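 β-lactamase reporter, VDR-UAS-bla HEK293T, agonist mode. Cells plated 5 h at 37 °C, compound titration 16 h at 37 °C, CCF4 dye 2 h RT, ratio 460/530 nm. Hill fit → EC50, efficacy vs 50 nM 1α,25-(OH)2D3.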

[15] = target: Estrogen receptor (Homo sapiens) (UniProt P03372); experiment: qHTS assay for small molecule antagonists of estrogen receptor alpha signaling (AID 588513; active = well fitted curve in the direction sought with a large enough effect in the signal ratio, with a control signal flat, not every such curve was filed as active; the % refers to the signal ratio; also: % is scaled to controls: 0 for no effect and ±100 for the full control effect)
Summary of the method: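 Beta-lactamase reporter, antagonist mode, HEK 293 GripTite cells; 0.5nM E2 stimulus, 18 h, 37 C; CCF4 dye 2 h RT; fluorescence. IC50 and efficacy from Hill fits, normalized to E2 and DMSO.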

[16] = qHTS assay for small molecule antagonists of peroxisome proliferator-activated receptor delta signaling (AID 588535; active = well fitted inhibition curve with a large enough effect in the signal ratio, with a control signal flat, not every such curve was filed as active; the % refers to the signal ratio;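 as to max response: cells co-treated with a PPAR-delta agonist as stimulator during compound exposure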); details: HEK293T PPARd-UAS-bla, beta-lactamase FRET ratio, 18 h; 460 nm channel
Summary of the method: (§1)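 Antagonist-mode beta-lactamase reporter (GeneBLAzer PPAR-delta-UAS-bla) in HEK293T cells, 2% charcoal/dextran FBS, 4000 cells/well. Compound titrations, 18 h at 37 C; CCF4 ratio read, IC50 and efficacy from Hill fits.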

[17] = target: Peroxisome proliferator-activated receptor delta (Homo sapiens) (UniProt Q03181); experiment: as above
Summary of the method: as §1

[18] = qHTS assay for small molecule agonists of retinoid X receptor alpha signaling (AID 588544); details: HEK293T RXRa-UAS-bla, beta-lactamase reporter, 18 h; 530 nm emission

Ubiquitin carboxyl-terminal hydrolase 1 (Homo sapiens), sequence (O94782 whole entry, looked up): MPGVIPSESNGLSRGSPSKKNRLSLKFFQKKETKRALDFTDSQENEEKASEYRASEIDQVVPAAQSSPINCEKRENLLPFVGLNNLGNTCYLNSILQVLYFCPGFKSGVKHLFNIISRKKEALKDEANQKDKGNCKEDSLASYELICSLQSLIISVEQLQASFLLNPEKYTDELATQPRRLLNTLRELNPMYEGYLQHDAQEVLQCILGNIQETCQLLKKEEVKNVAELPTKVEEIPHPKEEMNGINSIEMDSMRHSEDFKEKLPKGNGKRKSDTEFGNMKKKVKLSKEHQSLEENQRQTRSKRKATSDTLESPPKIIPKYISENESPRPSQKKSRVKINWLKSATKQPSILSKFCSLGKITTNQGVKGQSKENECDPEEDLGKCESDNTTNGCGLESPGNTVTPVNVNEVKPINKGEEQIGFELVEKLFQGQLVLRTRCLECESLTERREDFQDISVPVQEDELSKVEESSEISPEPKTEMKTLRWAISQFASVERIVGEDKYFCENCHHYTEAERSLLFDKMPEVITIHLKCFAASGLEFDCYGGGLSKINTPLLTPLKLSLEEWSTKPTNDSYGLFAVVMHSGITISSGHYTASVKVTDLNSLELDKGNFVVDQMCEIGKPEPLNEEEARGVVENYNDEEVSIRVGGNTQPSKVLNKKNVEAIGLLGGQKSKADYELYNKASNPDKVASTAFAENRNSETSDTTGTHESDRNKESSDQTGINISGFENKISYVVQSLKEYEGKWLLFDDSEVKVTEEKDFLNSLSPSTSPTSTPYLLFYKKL
Bile acid receptor (Homo sapiens), sequence (Q96RI1 whole entry, looked up): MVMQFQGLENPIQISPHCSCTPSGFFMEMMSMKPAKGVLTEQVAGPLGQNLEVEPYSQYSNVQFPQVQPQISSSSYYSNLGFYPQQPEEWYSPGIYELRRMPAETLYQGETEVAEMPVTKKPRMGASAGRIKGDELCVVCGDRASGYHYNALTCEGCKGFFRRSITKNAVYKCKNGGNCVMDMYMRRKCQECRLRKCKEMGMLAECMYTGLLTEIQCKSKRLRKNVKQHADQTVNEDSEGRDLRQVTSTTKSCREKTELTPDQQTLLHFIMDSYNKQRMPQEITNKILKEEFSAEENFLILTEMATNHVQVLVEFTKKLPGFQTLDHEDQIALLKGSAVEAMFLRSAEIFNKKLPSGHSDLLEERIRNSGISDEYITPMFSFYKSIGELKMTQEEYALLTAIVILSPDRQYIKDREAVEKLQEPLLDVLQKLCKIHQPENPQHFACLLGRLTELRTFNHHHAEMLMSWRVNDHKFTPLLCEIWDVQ
Phosphoglycerate kinase, glycosomal (Trypanosoma brucei brucei), sequence (P07378 whole entry, looked up): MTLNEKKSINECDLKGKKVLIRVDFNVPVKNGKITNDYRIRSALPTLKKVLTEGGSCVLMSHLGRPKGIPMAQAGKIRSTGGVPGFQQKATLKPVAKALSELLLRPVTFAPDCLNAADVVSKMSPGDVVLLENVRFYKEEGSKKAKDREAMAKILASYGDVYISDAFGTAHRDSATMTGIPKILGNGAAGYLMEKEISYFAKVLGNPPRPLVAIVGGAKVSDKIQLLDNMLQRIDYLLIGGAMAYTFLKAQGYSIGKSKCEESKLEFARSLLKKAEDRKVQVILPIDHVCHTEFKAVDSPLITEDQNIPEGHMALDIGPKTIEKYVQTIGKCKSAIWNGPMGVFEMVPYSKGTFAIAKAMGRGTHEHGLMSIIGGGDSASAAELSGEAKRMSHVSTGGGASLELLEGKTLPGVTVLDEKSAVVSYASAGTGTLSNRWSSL
Estrogen receptor (Homo sapiens), sequence (P03372 whole entry, looked up): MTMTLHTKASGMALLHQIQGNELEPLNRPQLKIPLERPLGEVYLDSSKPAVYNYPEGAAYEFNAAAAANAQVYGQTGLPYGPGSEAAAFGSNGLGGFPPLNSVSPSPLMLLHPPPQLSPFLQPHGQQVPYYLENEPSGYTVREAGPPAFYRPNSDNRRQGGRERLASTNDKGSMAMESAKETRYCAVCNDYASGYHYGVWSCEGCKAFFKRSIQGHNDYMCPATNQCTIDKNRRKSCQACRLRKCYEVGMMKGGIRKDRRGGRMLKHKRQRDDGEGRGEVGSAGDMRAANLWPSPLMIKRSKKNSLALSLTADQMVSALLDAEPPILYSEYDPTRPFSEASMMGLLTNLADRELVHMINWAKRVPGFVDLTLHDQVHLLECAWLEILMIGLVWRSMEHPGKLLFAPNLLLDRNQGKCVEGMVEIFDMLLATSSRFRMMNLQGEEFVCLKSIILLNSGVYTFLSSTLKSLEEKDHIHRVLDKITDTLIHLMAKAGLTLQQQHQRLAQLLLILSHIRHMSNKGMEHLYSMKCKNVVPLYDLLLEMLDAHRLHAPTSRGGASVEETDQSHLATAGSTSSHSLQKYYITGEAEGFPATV
Peptidyl-prolyl cis-trans isomerase NIMA-interacting 1 (Homo sapiens), sequence (Q13526 whole entry, looked up): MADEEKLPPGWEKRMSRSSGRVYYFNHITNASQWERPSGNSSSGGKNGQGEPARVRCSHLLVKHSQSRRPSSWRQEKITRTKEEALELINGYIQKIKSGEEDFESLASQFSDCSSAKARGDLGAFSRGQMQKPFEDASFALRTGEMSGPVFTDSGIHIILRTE
Glucocorticoid receptor (Homo sapiens), sequence (P04150 whole entry, looked up): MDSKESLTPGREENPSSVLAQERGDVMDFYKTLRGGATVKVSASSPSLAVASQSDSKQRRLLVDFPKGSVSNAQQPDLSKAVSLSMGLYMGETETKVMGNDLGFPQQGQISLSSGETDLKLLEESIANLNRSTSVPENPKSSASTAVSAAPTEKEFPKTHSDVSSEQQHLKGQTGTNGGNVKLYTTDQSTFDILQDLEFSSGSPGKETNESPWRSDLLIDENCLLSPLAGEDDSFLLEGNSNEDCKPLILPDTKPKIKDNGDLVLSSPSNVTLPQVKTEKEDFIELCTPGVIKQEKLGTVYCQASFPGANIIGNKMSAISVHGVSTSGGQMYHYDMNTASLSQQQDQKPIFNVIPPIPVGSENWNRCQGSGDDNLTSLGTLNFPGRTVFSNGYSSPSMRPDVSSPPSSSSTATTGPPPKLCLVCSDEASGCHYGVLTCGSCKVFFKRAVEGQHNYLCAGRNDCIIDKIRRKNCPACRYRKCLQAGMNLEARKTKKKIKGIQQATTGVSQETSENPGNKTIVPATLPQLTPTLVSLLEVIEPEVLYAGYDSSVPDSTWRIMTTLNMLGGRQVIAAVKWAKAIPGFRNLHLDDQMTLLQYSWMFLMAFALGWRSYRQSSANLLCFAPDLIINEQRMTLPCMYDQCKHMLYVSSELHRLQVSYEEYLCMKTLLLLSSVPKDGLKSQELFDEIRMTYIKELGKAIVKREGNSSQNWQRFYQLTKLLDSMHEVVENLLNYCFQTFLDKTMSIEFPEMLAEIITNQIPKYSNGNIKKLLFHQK
DNA dC->dU-editing enzyme APOBEC-3G (Homo sapiens), sequence (Q9HC16 whole entry, looked up): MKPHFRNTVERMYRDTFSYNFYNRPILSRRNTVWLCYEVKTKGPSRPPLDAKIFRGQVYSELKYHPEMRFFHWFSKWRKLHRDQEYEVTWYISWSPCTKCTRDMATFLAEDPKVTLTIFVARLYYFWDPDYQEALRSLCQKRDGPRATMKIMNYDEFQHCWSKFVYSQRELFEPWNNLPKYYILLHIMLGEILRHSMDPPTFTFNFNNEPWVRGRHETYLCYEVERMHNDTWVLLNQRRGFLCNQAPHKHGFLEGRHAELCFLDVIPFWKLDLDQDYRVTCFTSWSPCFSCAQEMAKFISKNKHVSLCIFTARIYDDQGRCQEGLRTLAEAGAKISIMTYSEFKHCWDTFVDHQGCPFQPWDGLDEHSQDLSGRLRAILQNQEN
phosphoglycerate mutase (Leishmania major), sequence (Q4Q090 1-553): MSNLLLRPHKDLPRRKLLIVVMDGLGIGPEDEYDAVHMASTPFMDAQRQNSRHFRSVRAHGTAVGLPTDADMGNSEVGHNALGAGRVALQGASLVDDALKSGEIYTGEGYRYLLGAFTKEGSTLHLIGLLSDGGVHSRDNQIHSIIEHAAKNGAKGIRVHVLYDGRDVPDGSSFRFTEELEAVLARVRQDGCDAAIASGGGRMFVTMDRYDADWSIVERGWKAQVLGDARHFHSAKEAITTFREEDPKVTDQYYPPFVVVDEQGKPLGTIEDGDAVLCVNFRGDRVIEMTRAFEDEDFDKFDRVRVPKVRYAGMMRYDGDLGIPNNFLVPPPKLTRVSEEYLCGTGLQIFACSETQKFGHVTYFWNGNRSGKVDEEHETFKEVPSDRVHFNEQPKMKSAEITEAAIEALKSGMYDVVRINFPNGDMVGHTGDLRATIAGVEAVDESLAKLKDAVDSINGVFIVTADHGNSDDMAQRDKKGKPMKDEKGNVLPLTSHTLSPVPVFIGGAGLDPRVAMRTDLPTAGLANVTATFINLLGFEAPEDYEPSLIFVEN
Peroxisome proliferator-activated receptor gamma (Homo sapiens), sequence (P37231 whole entry, looked up): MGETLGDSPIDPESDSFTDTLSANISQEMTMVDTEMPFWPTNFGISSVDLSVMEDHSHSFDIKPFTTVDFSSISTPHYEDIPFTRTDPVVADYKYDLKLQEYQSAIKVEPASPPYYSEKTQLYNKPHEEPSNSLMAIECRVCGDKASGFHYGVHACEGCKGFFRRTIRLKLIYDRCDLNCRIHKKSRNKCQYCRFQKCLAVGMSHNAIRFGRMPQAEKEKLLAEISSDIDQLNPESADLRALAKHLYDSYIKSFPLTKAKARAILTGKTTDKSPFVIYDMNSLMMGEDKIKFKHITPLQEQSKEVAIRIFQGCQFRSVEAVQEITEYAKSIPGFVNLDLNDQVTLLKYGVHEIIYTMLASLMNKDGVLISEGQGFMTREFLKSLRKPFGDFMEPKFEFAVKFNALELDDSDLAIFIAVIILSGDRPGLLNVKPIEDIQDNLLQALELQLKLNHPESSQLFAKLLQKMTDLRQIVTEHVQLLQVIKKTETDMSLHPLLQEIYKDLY

CC(=O)N1CCN(c2ccc(OC[C@H]3CO[C@](Cn4ccnc4)(c4ccc(Cl)cc4Cl)O3)cc2)CC1
inactive: outcome [1] | Potency [2] | Potency [3] | outcome [4] | outcome [5] | activation [6] 3.09% | outcome [7]

NCCCCNCCCN
inactive: outcome [1] | Potency [2] | Potency [3] | Potency [8] | outcome [9] | Potency [10] | outcome [4]

CC(=O)O[C@H]1C(=O)[C@@]2(C)C([C@H](OC(=O)c3ccccc3)[C@]3(O)C[C@H](OC(=O)[C@H](O)[C@@H](NC(=O)c4ccccc4)c4ccccc4)C(C)=C1C3(C)C)[C@]1(OC(C)=O)CO[C@@H]1C[C@@H]2O (some centres not stated)
inactive: Potency [2] | Potency [3] | Potency [8]

O=C1NC(=O)C(c2ccccc2[N+](=O)[O-])=C1Nc1ccc(O)c(Cl)c1
inactive: outcome [1] | Potency [2] | Potency [3] | Potency [8] | outcome [9] | Potency [10] | outcome [4]

Oc1ccc2ccccc2c1SSc1c(O)ccc2ccccc12
inactive: outcome [1] | Potency [2] | Potency [3] | Potency [8] | outcome [9] | Potency [10]

NNc1nncc2ccccc12
inactive: outcome [1] | Potency [2] | Potency [3] | Potency [8] | outcome [9] | Potency [10]

Cc1cc(O)c2c(c1)C(=O)c1cc(O)cc(O)c1C2=O
inactive: outcome [1] | Potency [2] | outcome [9] | Potency [10] | activation [6] -3.03% and -5.65%

O=C1c2ccccc2-c2n[nH]c3cccc1c23
inactive: Potency [2] | Potency [8] | Potency [10] | outcome [4]
active: Potency [3] 21.3 µM

NC(=NCc1ccccc1)NC(=O)c1nc(Cl)c(N)nc1N
inactive: outcome [1] | Potency [2] | Potency [3] | Potency [8] | Potency [10]

O=C1c2c(O)cc(O)cc2OC(c2ccc(O)c(O)c2)C1O (configuration not stated)
inactive: outcome [4]

O=c1c(O)c(-c2ccc(O)cc2O)oc2cc(O)cc(O)c12
inactive: outcome [4] | outcome [11] | activation [6] -17.5% | outcome [7] | outcome [12] | Potency [13] | outcome [14]

CCC(C)(Oc1ccc(C2(c3ccc(OC(C)(CC)C(=O)O)cc3)CCCCC2)cc1)C(=O)O (configuration not stated)
inactive: Potency [8]

COC(=O)[C@H](Cc1ccccc1)NC(=O)[C@@H](N)CC(=O)O (H-Asp-Phe-OMe)
3.6% and 1.05%: max response [18]
-1.9% and 6.72%: max response [16]
inactive: Potency [8] | outcome [15] | outcome [5] | outcome [11] | activation [6] -0.956% and -8.82% | outcome [7] | outcome [17] | outcome [12] | Potency [13]

O=P(O)(O)C(O)(Cn1ccnc1)P(=O)(O)O
inactive: Potency [8]

COC(=O)C1=C(C)NC(C)=C(C(=O)OC(C)C)C1c1cccc2nonc12 (configuration not stated)
inactive: outcome [4]

CN(C)c1ccc2nc3ccc(=[N+](C)C)cc-3sc2c1
inactive: outcome [5] | outcome [7] | outcome [12]

CC(=O)Nc1ccc(O)cc1
inactive: outcome [4]
